Assay results taken from PubChem BioAssay (NCATS).
Inconclusive results are not listed. Activity calls are given as the source filed them. Unless noted, the call rests on the fitted dose curve; in most records, active means well fitted curve in the direction sought with a large enough effect; inconclusive means small, poorly fitted or top-dose-only effect, or another doubt; inactive means no such curve, though single readings can be large; an effect the other way counts as inactive or inconclusive.

Tests used:
[1] = target: Cytochrome P450 3A4 (Homo sapiens) (UniProt P08684); assay: qHTS Assay for Activators of Cytochrome P450 3A4 (AID 885); further: nearly all actives have a fitted effect of over 65% in size
Method in brief: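 Human CYP3A4 dealkylates Luciferin-PPXE to luciferin, which luciferase detection converts to light. Substrate was at its KM (25uM), buffer 200mM KPO4, reaction 60 min at RT.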

[2] = Confirmation and Secondary Assay for Modulators of Hemoglobin Beta Chain Splicing at IVS2 654 locus (AID 910);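 further: HeLa cells stably carrying EGFP split by mutant beta-globin IVS2-654 intron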
Method in brief: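 Readout: per-well total peak green fluorescence (488 nm ex, 500–520 nm em) from objects 5–250 µm, reflecting correct splicing of an EGFP-654 reporter. Compounds were applied for 2 days at 37 °C to overnight-plated HeLa EGFP-654 cells; controls were DMSO and 500 nM IVS2-654 PNA.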

[3] = Confirmation and Secondary Assay for Modulators of Hemoglobin Beta Chain Splicing at IVS2 705 locus (AID 930);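 further: HeLa cells stably expressing the EGFP-705 splicing reporter; GFP fluorescence per well restored by corrected splicing of the IVS2-705 intron in EGFP; series mostly up to about 46 µM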
Method in brief: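 Read-out: total peak GFP fluorescence per well (488 nm excitation, 500-520 nm emission) by laser-scanning cytometry. Cells: HeLa EGFP-705 splicing reporter, 2 days compound exposure in Optimem/2% FCS.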

[4] = Cellular Toxicity (caspase-3) Hek293 (AID 664);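 further: cells exposed to compound for 16 h at 37 °C before readout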
Method in brief: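 Luminescent Caspase-Glo 3/7 readout (aminoluciferin release) in HEK293 cells after 16 h compound treatment, 37 °C. Normalization: DMSO = basal, 100 uM tamoxifen = 100% stimulation. Concentration-response fitted with standard Hill equation for AC50.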

[5] = Cellular Toxicity (caspase-3) N2a (AID 665);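 further: compound exposure lasted 16 h at 37 °C before readout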
Method in brief: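 Luminescent Caspase-Glo 3/7 readout in N2a mouse neuroblastoma cells after 16 h compound exposure at 37 °C. Signal scaled to DMSO (basal) and 10 uM staurosporine (100%). Concentration-response fitted with Hill equation for AC50.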

[6] = Cellular Toxicity (caspase-3) NIH 3T3 (AID 666)
Method in brief: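 NIH 3T3, 1000 cells/well, 5 hr settle then 16 hr compound at 37°C; Caspase-Glo 3/7, 20 min RT, luminescence. DMSO = basal, 100 uM tamoxifen = 100%. Hill-equation AC50, qHTS.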

[7] = Cellular Toxicity (caspase-3) Renal Proximal Tubule (AID 667);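 further: cells exposed to compound for 16 hours at 37 °C before detection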
Method in brief: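 Freshly isolated primary rat kidney proximal tubule cells, 1000/well, treated 16 hr at 37 °C, then Caspase-Glo 3/7 luminescence after 1 hr. Normalized to DMSO and 10 uM staurosporine; AC50 from Hill fit.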

[8] = Cell Viability - LYMP2-001 (AID 921); further: series mostly up to about 92 µM; nearly all actives have a fitted effect of over 70% in size
Method in brief: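 Human lymphoblastoid LYMP2-001 cells, 2500 per well, in complete medium, treated 24 h at 37 C. Viability from cellular ATP by CellTiter-Glo luminescence; AC50 from Hill-equation fits of qHTS concentration-response.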

[9] = MultiTox-Fluor Cytotoxicity Assay - LYMP1-001 - Dead Cells (AID 946)
Method in brief: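 LYMP1-001 lymphoblastoid cells (2500/well) treated 16 h at 37 C. Dead-cell protease cleavage of bis-AAF-R110 read at Ex/Em 485/520. Normalized to DMSO and 15 uM tetraoctylammonium bromide; AC50 from Hill fits.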

[10] = MultiTox-Fluor Cytotoxicity Assay - LYMP1-001 - Live Cells (AID 947)
[11] = Cell Viability - LYMP1-002 - Assay at 16 hr (AID 948)
Method in brief: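 LYMP1-002 human lymphoblastoid cells, 2500/well, were treated with compounds for 16 hr at 37 C in complete medium. Viability was read as intracellular ATP by CellTiter-Glo luminescence, and AC50 was derived from a Hill fit to concentration-response data.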

[12] = MultiTox-Fluor Cytotoxicity Assay - LYMP1-002 - Live Cells (AID 955);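 further: cells exposed to compound for 16 hours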
Method in brief: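 LYMP1-002 lymphoblastoid cells; 2500 cells/well; 16 hr compound exposure, 37 C; MultiTox-Fluor reagent 60 min RT; live-cell fluorescence Ex/Em=405/510; qHTS concentration-response, Hill-equation AC50; tetraoctylammonium bromide positive control.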

[13] = target: Guanine nucleotide-binding protein G(i) subunit alpha-1 (Homo sapiens) (UniProt P63096); assay: qHTS Assay for Inhibitors of RGS12 GoLoco Motif Activity (Green Fluorophore) (AID 879);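 further: negative values mean loss of peptide binding seen as reduced polarization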
Method in brief: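 A drop in FITC polarization marked displacement of the FITC-tagged RGS12 GoLoco peptide (10 nM) from Gαi1 (50 nM). Compounds were incubated 10 min at room temperature in Tris pH 7.5 buffer containing 150 mM NaCl, 0.1 mM GDP and 0.05% NP40; unlabeled peptide titration served as control.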

[14] = target: Cytochrome P450 2C19 (Homo sapiens) (UniProt P33261); assay: qHTS Assay for Inhibitors and Substrates of Cytochrome P450 2C19 (AID 899); further: nearly all actives have a fitted effect of over 60% in size
Method in brief: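 Luminescence readout of luciferin formed from 10uM Luciferin-H EGE (KM level) by 5 nM CYP2C19 in 50mM KPO4. 60 min NADPH-driven reaction at 37C after 10 min compound preincubation; data scaled to 57uM ketoconazole inhibition.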

[15] = qHTS Assay for Identification of Small Molecule Agonists for Thrombopoietin (TPO) Signaling Pathway (AID 917)
Method in brief: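 Stimulation at the TPO EC50 (26 pM final) was used to detect activators. Ba/F3 mouse cells bearing human TPO receptor and a luciferase reporter under the Glycoprotein IIb promoter were exposed to compounds for 24 hrs at 37 C.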

[16] = target: Muscarinic acetylcholine receptor M1 (Rattus norvegicus) (UniProt P08482); assay: qHTS Assay for Antagonists of Acetylcholine Muscarinic M1 Receptor: Kinetic Measurement of Intracellular Calcium Response (AID 943);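 further: Fluo-4 calcium signal as peak divided by basal fluorescence over 4 min; series mostly up to about 35 µM; nearly all actives have a fitted effect of over 75% in size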
Method in brief: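 Read-out: peak over basal Fluo-4 fluorescence, kinetic at 1 Hz for 4 min after EC80 carbachol (100 nM final). Rat M1-CHO cells, dye loaded 1 h at 37C, compound added 10 min before agonist.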

[17] = target: Muscarinic acetylcholine receptor M1 (Rattus norvegicus) (UniProt P08482); assay: qHTS Assay for Antagonists of Acetylcholine Muscarinic M1 Receptor: Measurement of IP-One Response (AID 944); further: nearly all actives have a fitted effect of over 75% in size
Method in brief: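 Read-out: HTRF competition between d2-IP1 and Eu-cryptate anti-IP1 antibody, emission 620 and 665 nm. Stimulus was carbachol, EC80 (200 nM), for 30 min in M1-CHO cells (rat receptor), after 10 min compound pre-treatment.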

[18] = target: Pyruvate kinase (Leishmania mexicana) (UniProt Q27686); assay: qHTS Validation Assay for Inhibitors of Leishmania Mexicana Pyruvate Kinase (AID 945)
Method in brief: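 Luminescent ATP detection (PKLight) after a 1 h room-temperature reaction of 0.2 nM LmPYK E451W mutant with 0.5 mM PEP and 0.1 mM ADP at pH 7.2. Activity is normalized to DMSO-only control wells.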

[19] = target: Pyruvate kinase PKM (Homo sapiens) (UniProt P14618); assay: qHTS Assay for Activators of Human Muscle Pyruvate Kinase (AID 954; active means well fitted curve in the direction sought with a large enough effect, not every such curve was filed as active)
Method in brief: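 Compound pinned into substrate mix (0.5 mM PEP, 0.1 mM ADP), then 0.1 nM PKM2 added; 1 h, RT. Stop/detection luciferase reagent added, luminescence read. Normalized to no-inhibition and no-enzyme or reference-inhibitor controls.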

[20] = target: Cytochrome P450 3A4 (Homo sapiens) (UniProt P08684); assay: qHTS Assay for Inhibitors and Substrates of Cytochrome P450 3A4 (AID 884); further: series mostly up to about 57 µM; nearly all actives have a fitted effect of over 50% in size
Method in brief: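 Luminescent readout of luciferin produced by CYP3A4 (20 nM) dealkylation of Luciferin-PPXE, 25 uM (its KM). NADPH-driven reaction ran 60 min at RT after 10 min compound preincubation; data scaled to 57 uM ketoconazole as 100% inhibition.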

Measured: outcome

Sequence of Cytochrome P450 3A4 (Homo sapiens) (P08684 whole entry, looked up): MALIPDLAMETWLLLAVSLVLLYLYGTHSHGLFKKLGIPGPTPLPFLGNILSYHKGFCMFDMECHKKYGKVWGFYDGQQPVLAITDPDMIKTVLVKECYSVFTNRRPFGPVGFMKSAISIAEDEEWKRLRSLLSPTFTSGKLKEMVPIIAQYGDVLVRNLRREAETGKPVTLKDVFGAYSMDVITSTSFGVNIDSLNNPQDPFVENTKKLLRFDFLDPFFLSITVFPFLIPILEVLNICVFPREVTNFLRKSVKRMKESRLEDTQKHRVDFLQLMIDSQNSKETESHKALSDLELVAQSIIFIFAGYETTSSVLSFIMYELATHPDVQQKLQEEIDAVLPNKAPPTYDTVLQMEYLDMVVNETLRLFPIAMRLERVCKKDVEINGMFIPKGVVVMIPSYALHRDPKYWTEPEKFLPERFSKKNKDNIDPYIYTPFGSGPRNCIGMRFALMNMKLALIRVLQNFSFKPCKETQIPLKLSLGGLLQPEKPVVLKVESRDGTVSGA
Sequence of Muscarinic acetylcholine receptor M1 (Rattus norvegicus) (P08482 whole entry, looked up): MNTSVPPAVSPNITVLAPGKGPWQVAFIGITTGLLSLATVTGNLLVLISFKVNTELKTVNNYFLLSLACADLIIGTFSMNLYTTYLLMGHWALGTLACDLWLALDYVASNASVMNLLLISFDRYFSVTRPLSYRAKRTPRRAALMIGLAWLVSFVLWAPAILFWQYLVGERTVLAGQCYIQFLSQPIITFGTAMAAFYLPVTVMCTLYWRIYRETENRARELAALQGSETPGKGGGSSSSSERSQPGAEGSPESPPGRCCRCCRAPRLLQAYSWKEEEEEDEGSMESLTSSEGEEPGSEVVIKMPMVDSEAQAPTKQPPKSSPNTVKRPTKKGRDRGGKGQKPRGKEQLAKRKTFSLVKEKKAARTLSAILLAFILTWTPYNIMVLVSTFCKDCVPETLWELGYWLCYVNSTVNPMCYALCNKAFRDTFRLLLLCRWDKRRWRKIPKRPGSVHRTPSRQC
Sequence of Pyruvate kinase (Leishmania mexicana) (Q27686 2-499 E452W): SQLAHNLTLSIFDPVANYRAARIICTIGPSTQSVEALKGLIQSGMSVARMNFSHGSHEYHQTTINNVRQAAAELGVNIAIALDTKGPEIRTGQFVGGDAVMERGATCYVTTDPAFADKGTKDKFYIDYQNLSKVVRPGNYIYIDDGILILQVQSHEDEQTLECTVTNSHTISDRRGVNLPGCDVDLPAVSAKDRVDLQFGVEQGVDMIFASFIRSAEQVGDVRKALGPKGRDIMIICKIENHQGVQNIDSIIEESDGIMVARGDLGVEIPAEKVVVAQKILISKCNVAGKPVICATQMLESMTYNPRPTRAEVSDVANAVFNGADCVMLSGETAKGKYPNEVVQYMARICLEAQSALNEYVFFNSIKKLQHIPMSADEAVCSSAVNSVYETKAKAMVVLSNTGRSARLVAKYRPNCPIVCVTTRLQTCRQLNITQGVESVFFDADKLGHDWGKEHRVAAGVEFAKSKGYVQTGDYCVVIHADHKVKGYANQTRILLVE
Sequence of Pyruvate kinase PKM (Homo sapiens) (P14618 whole entry, looked up): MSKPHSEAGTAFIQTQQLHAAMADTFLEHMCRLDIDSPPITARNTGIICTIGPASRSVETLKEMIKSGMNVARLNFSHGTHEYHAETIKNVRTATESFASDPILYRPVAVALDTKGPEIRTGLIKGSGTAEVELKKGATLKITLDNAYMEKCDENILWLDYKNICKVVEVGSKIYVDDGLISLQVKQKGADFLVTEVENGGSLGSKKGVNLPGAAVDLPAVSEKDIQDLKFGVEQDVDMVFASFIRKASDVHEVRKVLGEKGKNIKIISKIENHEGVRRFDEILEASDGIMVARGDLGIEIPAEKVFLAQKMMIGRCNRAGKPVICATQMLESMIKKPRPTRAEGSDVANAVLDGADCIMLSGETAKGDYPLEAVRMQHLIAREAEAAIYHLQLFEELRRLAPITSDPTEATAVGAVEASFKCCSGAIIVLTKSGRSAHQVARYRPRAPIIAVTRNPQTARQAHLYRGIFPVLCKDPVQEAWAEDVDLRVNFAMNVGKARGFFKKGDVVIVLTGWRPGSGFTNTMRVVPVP
Sequence of Guanine nucleotide-binding protein G(i) subunit alpha-1 (Homo sapiens) (P63096 whole entry, looked up): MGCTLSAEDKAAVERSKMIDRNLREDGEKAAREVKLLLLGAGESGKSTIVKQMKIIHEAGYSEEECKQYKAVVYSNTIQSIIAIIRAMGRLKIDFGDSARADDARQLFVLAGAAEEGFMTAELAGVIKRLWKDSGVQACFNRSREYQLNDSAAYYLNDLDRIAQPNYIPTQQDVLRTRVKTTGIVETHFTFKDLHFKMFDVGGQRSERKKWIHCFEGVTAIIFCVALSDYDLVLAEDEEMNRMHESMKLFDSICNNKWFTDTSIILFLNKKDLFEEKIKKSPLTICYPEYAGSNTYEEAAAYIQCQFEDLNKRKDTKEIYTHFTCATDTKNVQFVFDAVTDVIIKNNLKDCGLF
Sequence of Cytochrome P450 2C19 (Homo sapiens) (P33261 whole entry, looked up): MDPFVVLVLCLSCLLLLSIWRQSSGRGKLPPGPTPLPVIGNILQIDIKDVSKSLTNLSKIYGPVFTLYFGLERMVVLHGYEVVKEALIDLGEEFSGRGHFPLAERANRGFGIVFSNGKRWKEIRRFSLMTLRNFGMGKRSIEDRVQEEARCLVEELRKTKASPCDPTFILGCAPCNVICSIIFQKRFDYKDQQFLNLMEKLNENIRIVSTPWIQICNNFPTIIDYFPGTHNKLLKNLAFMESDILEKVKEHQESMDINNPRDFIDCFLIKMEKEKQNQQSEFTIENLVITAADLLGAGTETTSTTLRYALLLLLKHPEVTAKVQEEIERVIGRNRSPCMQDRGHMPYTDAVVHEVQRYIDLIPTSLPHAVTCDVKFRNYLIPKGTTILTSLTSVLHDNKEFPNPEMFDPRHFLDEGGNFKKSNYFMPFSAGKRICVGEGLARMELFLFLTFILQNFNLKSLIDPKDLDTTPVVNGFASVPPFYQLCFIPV

O=C(/C=C/C=C/c1ccc2c(c1)OCO2)N1CCCCC1
inactive: [1] | [2] | [3]

C=C1C[C@]23C[C@@]1(O)CC[C@H]2[C@@]12C=C[C@H](O)[C@@](C)(C(=O)O1)[C@H]2[C@@H]3C(=O)O
inactive: [4] | [5] | [6] | [7] | [8] | [9] | [10] | [11] | [12]

CC(C)C[C@H](NC(=O)[C@@H]1O[C@H]1C(=O)O)C(=O)NCCCCN=C(N)N
inactive: [13] | [1] | [14] | [15] | [16] | [17] | [18] | [19]

CCOC(=O)C(CCc1ccccc1)NC(C)C(=O)N1Cc2ccccc2CC1C(=O)O (stereo not given)
inactive: [20] | [2] | [3]

C[C@]1(C2CCCC2)Cc2cc(OCC(=O)O)c(Cl)c(Cl)c2C1=O
inactive: [13] | [1] | [15] | [16] | [17] | [18] | [19]

COc1ccc(CCC(=O)c2c(O)cc(O[C@@H]3O[C@H](CO)[C@@H](O)[C@H](O)[C@H]3O[C@@H]3O[C@@H](C)[C@H](O)[C@@H](O)[C@H]3O)cc2O)cc1O
inactive: [4] | [5] | [6] | [7] | [20] | [8] | [9] | [10] | [11] | [12]
